This note sets out measurements from PubChem BioAssay (Tox21).

Each structure is given as a SMILES string. Inconclusive results are not listed. Active and inactive are the calls of the source. The call rests on the fitted dose curve; in most records, active means well fitted curve in the direction sought with a large enough effect in the repeat runs; inconclusive means weak or mixed curves; inactive means no such curve, though single readings can be large; an effect the other way counts as inactive or inconclusive.
On the % scale 0 is the no-effect control and ±100 the full control effect; potency means the concentration at half of the fitted maximal effect.

Aryl hydrocarbon receptor (Homo sapiens), sequence (P35869 whole entry, looked up): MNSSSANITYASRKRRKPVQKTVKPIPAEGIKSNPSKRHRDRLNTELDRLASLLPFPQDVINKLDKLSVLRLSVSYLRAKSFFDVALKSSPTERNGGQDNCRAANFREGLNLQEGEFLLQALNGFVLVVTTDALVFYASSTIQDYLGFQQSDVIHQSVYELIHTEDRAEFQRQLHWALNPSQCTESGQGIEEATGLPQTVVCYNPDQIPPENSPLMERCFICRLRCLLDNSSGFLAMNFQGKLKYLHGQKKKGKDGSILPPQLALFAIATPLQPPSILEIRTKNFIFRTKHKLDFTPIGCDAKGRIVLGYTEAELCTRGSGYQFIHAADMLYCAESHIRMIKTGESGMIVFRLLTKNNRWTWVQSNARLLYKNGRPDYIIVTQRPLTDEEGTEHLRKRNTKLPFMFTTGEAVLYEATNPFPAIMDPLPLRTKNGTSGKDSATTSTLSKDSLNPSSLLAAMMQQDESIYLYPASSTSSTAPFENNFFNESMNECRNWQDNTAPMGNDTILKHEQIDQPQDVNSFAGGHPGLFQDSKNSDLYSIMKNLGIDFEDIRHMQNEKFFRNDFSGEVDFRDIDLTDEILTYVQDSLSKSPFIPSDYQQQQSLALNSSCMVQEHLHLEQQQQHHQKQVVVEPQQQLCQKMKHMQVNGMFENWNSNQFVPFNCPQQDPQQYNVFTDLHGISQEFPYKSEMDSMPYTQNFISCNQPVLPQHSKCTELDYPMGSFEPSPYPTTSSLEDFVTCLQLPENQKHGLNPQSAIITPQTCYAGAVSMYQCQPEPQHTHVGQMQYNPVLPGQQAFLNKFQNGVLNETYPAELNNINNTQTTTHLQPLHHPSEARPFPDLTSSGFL

Test system in the first assay: not listed separately
In words: qHTS assay to identify aromatase inhibitors - cell viability counter screen (AID 743084).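 Further: cells stimulated with testosterone during compound exposure; nearly all actives have a fitted effect of over 55% in size.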 Particulars: MCF-7 aro ERE viability, CellTiter-Fluor, 24 h; series mostly up to 70.3 µM; activity change, negative = cytotoxicity: at the top concentration.
As for `O=C(O)/C=C/c1ccc(Cn2ccnc2)cc1`, the “activity change, negative = cytotoxicity” value is -1.9% [at 32.5 µM] (inactive).
Regarding `O=C(O)c1ccccc1S`, the “activity change, negative = cytotoxicity” value was 0.638% (inactive).
Same read-out and setting: for `c1ccc2cnncc2c1` the value was 1.38% (inactive); for `CCCCC1CCCCC(=O)O1` (stereo not drawn), 7.32% (inactive).
On the same count and under the same terms, under `CCCCCCCCCCCCCCCCCCOCC(O)CO` (stereo not drawn) stands -15.6% (inactive); under `O=S(=O)(O)c1ccccc1O`, 10.1% (inactive); under `CCc1cc(S(=O)(=O)O)c2cc(C(C)C)cccc1-2`, 9.36% (inactive).
On the same count and under the same terms, under `C=C(C)[C@@H]1CCC2=CC(=O)C[C@@H](C)[C@]2(C)C1` stands 5.56% (inactive); under `C=C(C)[C@H]1CC=C(C)CC1`, -0.592% (inactive).
As to `c1ccc(SCCSc2ccccc2)cc1`, the “activity change, negative = cytotoxicity” value was -1.82% (inactive).
Same read-out and setting: under `COC(C(=O)O)c1ccccc1` (stereo not drawn) stands 15.9% (inactive); under `CC1=CC(C)C(C=O)C(C)C1` (stereo not drawn), 3.64% (inactive).
`c1cc(CN2CCCCC2)cc(OCCCNc2nc3ccccc3s2)c1`: the “activity change, negative = cytotoxicity” value was -1.11% (inactive).
Turning to `COC(=O)[C@H]1[C@H]2C[C@@H]3c4[nH]c5cc(OC)ccc5c4CCN3C[C@H]2C[C@@H](OC(=O)COc2ccc(OC)cc2)[C@@H]1OC`, the “activity change, negative = cytotoxicity” value is -2.85% (inactive).
For `CN1[C@@H]2CC[C@H]1CC(NC(=O)n1c(=O)[nH]c3ccccc31)C2` (stereo partly drawn), the “activity change, negative = cytotoxicity” value is -18.6% (inactive).
Take `COc1ccc(N=[N+]([O-])c2ccc(OC)cc2)cc1`: the “activity change, negative = cytotoxicity” value was 3.61% (inactive).
`NC(CS)C(=O)O` (stereo not drawn): the “activity change, negative = cytotoxicity” value is 13.5% (inactive).
Same read-out and setting: for `Oc1ccc2c(c1)OC[C@@H](N1CCC(O)(c3ccc(F)cc3)CC1)[C@H]2O` the value was 12.2% (inactive).
Regarding `C=C(C)C(=O)NCCCN(C)C`, the “activity change, negative = cytotoxicity” value was -1.24% (inactive).
Same read-out and setting: for `CCC(=O)/C=C/c1ccc(OC)cc1` the value was -2.53% (inactive).
Regarding `OC1OC[C@@H](O)[C@H](O)[C@H]1O` (stereo partly drawn), the “activity change, negative = cytotoxicity” value is 11.3% (inactive).
Still for that read-out and setting: for `Cn1cnc2c(=O)[nH]c(N)nc21` the value was -4.97% (inactive).
In the case of `CCCCOCC(C)OCC(C)O` (stereo not drawn), the “activity change, negative = cytotoxicity” value was 27.8% [at 95 µM] (inactive).
Regarding `CC(C)c1ccc2oc3nc(N)c(C(=O)O)cc3c(=O)c2c1`, the “activity change, negative = cytotoxicity” value was -1.45% (inactive).
Take `Cc1ccccc1Br`: the “activity change, negative = cytotoxicity” value was 7.58% (inactive).
Turning to `COC(=O)C1=C(C)NC(C)=C(C(=O)OCC(C)=O)C1c1ccccc1[N+](=O)[O-]` (stereo not drawn), the Potency is 26.6 µM (active).
Regarding `Cc1nccn1CC1CCc2c(c3ccccc3n2C)C1=O` (stereo not drawn), the Potency result was “inactive”.
With `CCC(=O)Nc1cccc(N)c1`, the “activity change, negative = cytotoxicity” value was 16.2% (inactive).
Still for that read-out and setting: under `Cc1nc(-c2ccc(OCC(C)C)c(C#N)c2)sc1C(=O)O` stands 4.65% (inactive); under `Cc1ccc(N)cc1[N+](=O)[O-]`, 8.97% [at 95 µM] (inactive).

For a further assay, the target named is Aryl hydrocarbon receptor (Homo sapiens) (UniProt P35869). In words: qHTS assay to identify small molecule that activate the aryl hydrocarbon receptor (AhR) signaling pathway (AID 743085). Further: nearly all actives have a fitted effect of over 15% in size.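 On activation: HG2L7.5c1 human HepG2 liver cells with stably integrated DRE-driven firefly reporter.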 The conditions noted are these: HepG2 AhR-luc (HG2L7.5c1), luciferase, 24 h; series mostly up to 70.3 µM; activation: at the top concentration. A digest of the protocol:
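HepG2 cells stably carrying a 20-DRE firefly luciferase reporter (HG2L7.5c1) treated with compound for 24 hr at 37C. Luciferase read by ONE-Glo luminescence, with CellTiter-Fluor viability read first.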
On to `O=C(O)/C=C/c1ccc(Cn2ccnc2)cc1`, for which the “activation” value is 0.133% [at 32.5 µM] (inactive).
In the case of `O=C(O)c1ccccc1S`, the “activation” value is 0.375% (inactive).
`c1ccc2cnncc2c1`: the “activation” value was -0.208% (inactive).
As for `CCCCC1CCCCC(=O)O1` (stereo not drawn), the “activation” value was -3.45% (inactive).
On to `CCCCCCCCCCCCCCCCCCOCC(O)CO` (stereo not drawn), for which the “activation” value was 2.08% (inactive).
Still for that read-out and setting: under `O=S(=O)(O)c1ccccc1O` stands -0.554% (inactive); under `CCc1cc(S(=O)(=O)O)c2cc(C(C)C)cccc1-2`, 1.52% (inactive).
Still for that read-out and setting: under `C=C(C)[C@@H]1CCC2=CC(=O)C[C@@H](C)[C@]2(C)C1` stands -1.36% (inactive).
Consider `C=C(C)[C@H]1CC=C(C)CC1`, for which the “activation” value was -0.0162% (inactive).
The same measure, in the same setting: under `COC(C(=O)O)c1ccccc1` (stereo not drawn) stands 0.928% (inactive); under `CC1=CC(C)C(C=O)C(C)C1` (stereo not drawn), -0.0943% (inactive).
For the molecule `c1cc(CN2CCCCC2)cc(OCCCNc2nc3ccccc3s2)c1`, the Potency is 26.6 µM (active).
With `CN1[C@@H]2CC[C@H]1CC(NC(=O)n1c(=O)[nH]c3ccccc31)C2` (stereo partly drawn), the “activation” value was 1.45% (inactive).
As for `COc1ccc(N=[N+]([O-])c2ccc(OC)cc2)cc1`, the Potency was 9.59 µM (active).
As to `NC(CS)C(=O)O` (stereo not drawn), the “activation” value was -0.24% (inactive).
The same measure, in the same setting: under `C=C(C)C(=O)NCCCN(C)C` stands -0.997% (inactive); under `CCC(=O)/C=C/c1ccc(OC)cc1`, 4.53% (inactive).
As for `OC1OC[C@@H](O)[C@H](O)[C@H]1O` (stereo partly drawn), the “activation” value is -1.09% (inactive).
Turning to `CN(C)C(=O)C(CCN1CCC(O)(c2ccc(Cl)cc2)CC1)(c1ccccc1)c1ccccc1`, the “activation” value was -0.916% (inactive).
Take `CCN1CCCC(OC(=O)C(c2ccccc2)c2ccccc2)C1` (stereo not drawn): the “activation” value is -0.133% [at 32.5 µM] (inactive).
Same read-out and setting: for `Cn1cnc2c(=O)[nH]c(N)nc21` the value was 2.33% (inactive); for `CCCCOCC(C)OCC(C)O` (stereo not drawn), 0.28% [at 95 µM] (inactive).
Consider `CC(C)c1ccc2oc3nc(N)c(C(=O)O)cc3c(=O)c2c1`, for which the Potency is 0.841 µM (active).
Turning to `Cc1ccccc1Br`, the “activation” value is 2.76% (inactive).
Regarding `COC(=O)C1=C(C)NC(C)=C(C(=O)OCC(C)=O)C1c1ccccc1[N+](=O)[O-]` (stereo not drawn), the Potency was 8.41 µM (active).
On to `Cc1nccn1CC1CCc2c(c3ccccc3n2C)C1=O` (stereo not drawn), for which the Potency result is “inactive”.
As to `CCC(=O)Nc1cccc(N)c1`, the “activation” value was 1.9% (inactive).
As for `Cc1nc(-c2ccc(OCC(C)C)c(C#N)c2)sc1C(=O)O`, the Potency was 0.0298 µM (active).

Test system in another assay: not listed separately
Put plainly: qHTS assay to identify small molecule that activate the aryl hydrocarbon receptor (AhR) signaling pathway - cell viability counter screen (AID 743086). Further: nearly all actives have a fitted effect of over 45% in size. Particulars: HepG2-AhR-luc viability, CellTiter-Fluor, 24 h; series mostly up to 70.3 µM; viability change, negative = cytotoxic: at the top concentration. In short, it runs like this: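 Cytotoxicity counter screen: CellTiter-Fluor signal (30 min, 37 C) in 4000 HepG2 cells/well carrying the DRE-luciferase reporter, following 24 h compound exposure at 37 C.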
Take `O=C(O)/C=C/c1ccc(Cn2ccnc2)cc1`: the “viability change, negative = cytotoxic” value is -7.2% [at 32.5 µM] (inactive).
Turning to `O=C(O)c1ccccc1S`, the “viability change, negative = cytotoxic” value was 4.17% (inactive).
As to `c1ccc2cnncc2c1`, the “viability change, negative = cytotoxic” value was -0.571% (inactive).
On to `O=S(=O)(O)c1ccccc1O`, for which the “viability change, negative = cytotoxic” value was -0.479% (inactive).
On to `CCc1cc(S(=O)(=O)O)c2cc(C(C)C)cccc1-2`, for which the “viability change, negative = cytotoxic” value was 7.6% (inactive).
Same read-out and setting: for `C=C(C)[C@@H]1CCC2=CC(=O)C[C@@H](C)[C@]2(C)C1` the value was 13.9% (inactive); for `C=C(C)[C@H]1CC=C(C)CC1`, 7.95% (inactive).
Same read-out and setting: under `c1ccc(SCCSc2ccccc2)cc1` stands 4.37% (inactive).
The same measure, in the same setting: for `COC(C(=O)O)c1ccccc1` (stereo not drawn) the value was 9.98% (inactive).
For `COC(=O)[C@H]1[C@H]2C[C@@H]3c4[nH]c5cc(OC)ccc5c4CCN3C[C@H]2C[C@@H](OC(=O)COc2ccc(OC)cc2)[C@@H]1OC`, the “viability change, negative = cytotoxic” value is 6.51% (inactive).
The same measure, in the same setting: for `CN1[C@@H]2CC[C@H]1CC(NC(=O)n1c(=O)[nH]c3ccccc31)C2` (stereo partly drawn) the value was -6.26% (inactive); for `COc1ccc(N=[N+]([O-])c2ccc(OC)cc2)cc1`, 11.6% (inactive).
As for `NC(CS)C(=O)O` (stereo not drawn), the “viability change, negative = cytotoxic” value is 4.17% (inactive).
As for `Oc1ccc2c(c1)OC[C@@H](N1CCC(O)(c3ccc(F)cc3)CC1)[C@H]2O`, the “viability change, negative = cytotoxic” value is 9.01% (inactive).
Same read-out and setting: under `CCCCCCCCCCCCI` stands -0.397% [at 95 µM] (inactive); under `C=C(C)C(=O)NCCCN(C)C`, -7.73% (inactive); under `CCCCCCCCCCCCCCC`, -11.4% (inactive).
Same read-out and setting: for `OC1OC[C@@H](O)[C@H](O)[C@H]1O` (stereo partly drawn) the value was 4.37% (inactive); for `CCN1CCCC(OC(=O)C(c2ccccc2)c2ccccc2)C1` (stereo not drawn), 3.92% [at 32.5 µM] (inactive); for `Cn1cnc2c(=O)[nH]c(N)nc21`, -2.01% (inactive).
Regarding `CCCCOCC(C)OCC(C)O` (stereo not drawn), the “viability change, negative = cytotoxic” value was 3.83% [at 95 µM] (inactive).
Take `Cc1ccccc1Br`: the “viability change, negative = cytotoxic” value is -11.3% (inactive).
In the case of `COC(=O)C1=C(C)NC(C)=C(C(=O)OCC(C)=O)C1c1ccccc1[N+](=O)[O-]` (stereo not drawn), the Potency is 29.8 µM (active).
For `CC(O)CN(CCCN(C)C)CCCN(C)C` (stereo not drawn), the “viability change, negative = cytotoxic” value was 13% (inactive).
On the same count and under the same terms, for `CCCCC=O` the value was 14.8% (inactive).
Consider `Cc1nccn1CC1CCc2c(c3ccccc3n2C)C1=O` (stereo not drawn), for which the Potency entry is “inactive”.
Turning to `N#CCN(CC#N)CCN(CC#N)CC#N`, the “viability change, negative = cytotoxic” value is -3.34% (inactive).
Still for that read-out and setting: under `CN(C)N=Nc1ccccc1` stands 8.14% (inactive); under `Cc1nc(-c2ccc(OCC(C)C)c(C#N)c2)sc1C(=O)O`, 12.5% (inactive).
For `Cc1ccc(N)cc1[N+](=O)[O-]`, the “viability change, negative = cytotoxic” value was -21.2% [at 95 µM] (inactive).
